Laboratory results as given in PubChem BioAssay (EPA / NIEHS).
Results filed as inconclusive are left out. The source made the active and inactive calls. The calls were made as follows, unless noted: active = hit-call score of the fitted dose curve at least 0.9, where 1 is the maximum; inconclusive = response in the unintended direction; inactive = score below 0.9.

Assays:
[1] = TOX21_p53_BLA_p2_viability: Viability Assessment in the Tox21 HCT-116 p53 Agonism Beta-lactamase Assay, Phase 2 (AID 2283591);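 also: compound exposure lasted 16 h at 37 °C; actives lower the ATP signal meaning cytotoxicity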
How it was run: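 HCT116 p53-bla cells, 4000/well, dosed after 5 h plating (217-fold dilution of DMSO stocks) and incubated 16 h at 37C. Viability taken as cellular ATP by CellTiter-Glo luminescence after 30 min RT; signal loss marks cytotoxicity.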

[2] = target: Cellular tumor antigen p53 (Homo sapiens) (UniProt P04637); test: TOX21_p53_BLA_p2_ratio: Tox21 HCT-116 p53 Agonism Beta-lactamase Assay, Ratio, Phase 2 (AID 2283592)
Chain of Cellular tumor antigen p53 (Homo sapiens) (P04637 whole entry, looked up): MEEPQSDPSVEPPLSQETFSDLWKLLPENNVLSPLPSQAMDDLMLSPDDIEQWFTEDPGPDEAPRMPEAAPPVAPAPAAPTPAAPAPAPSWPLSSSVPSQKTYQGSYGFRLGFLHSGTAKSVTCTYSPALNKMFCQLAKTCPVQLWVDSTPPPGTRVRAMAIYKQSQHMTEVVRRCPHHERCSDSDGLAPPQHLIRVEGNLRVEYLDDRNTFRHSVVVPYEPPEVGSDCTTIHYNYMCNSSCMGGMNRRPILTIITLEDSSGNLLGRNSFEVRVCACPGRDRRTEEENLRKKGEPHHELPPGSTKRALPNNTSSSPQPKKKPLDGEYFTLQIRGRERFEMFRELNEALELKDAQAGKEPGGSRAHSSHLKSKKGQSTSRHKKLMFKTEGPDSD
How it was run: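 Cleaved-to-uncleaved substrate ratio (460 vs 530 nm) measured in HCT116 cells with an inducible beta-lactamase reporter linked to p53 activity. Compounds incubated 16 h at 37C before 2 h room-temperature CCF4-AM loading.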

[3] = TOX21_p53_BLA_p3_viability: Viability Assessment in the Tox21 HCT-116 p53 Agonism Beta-lactamase Assay, Phase 3 (AID 2283593);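 also: cells exposed to compound for 16 h before reading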
How it was run: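 HCT116 cells, 4000/well, dosed 5 h after plating by pin transfer (217-fold dilution from DMSO stock) and incubated 16 h at 37C, 5% CO2. Viability read as ATP luminescence with CellTiter-Glo after 30 min at room temperature.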

[4] = target: Cellular tumor antigen p53 (Homo sapiens) (UniProt P04637); test: TOX21_p53_BLA_p3_ratio: Tox21 HCT-116 p53 Agonism Beta-lactamase Assay, Ratio, Phase 3 (AID 2283596)
How it was run: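 Cells were seeded at 4000/well, rested 5 h at 37C, then dosed with DMSO compound solutions (217-fold dilution) for 16 h. CCF4-AM substrate was loaded for 2 h at room temperature, and the 460/530 nm emission ratio was fitted for gain of signal versus DMSO.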

[5] = TOX21_p53_BLA_p4_viability: Viability Assessment in the Tox21 HCT-116 p53 Agonism Beta-lactamase Assay, Phase 4 (AID 2283597);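 also: hits lower the luminescence signal meaning cytotoxicity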
How it was run: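 Viability is taken as cellular ATP: after 16 h compound exposure of HCT116 cells and a 2 h room-temperature CCF4-AM substrate step, CellTiter-Glo reagent is added and luminescence is measured 30 min later.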

[6] = target: Cellular tumor antigen p53 (Homo sapiens) (UniProt P04637); test: TOX21_p53_BLA_p5_ratio: Tox21 HCT-116 p53 Agonism Beta-lactamase Assay, Ratio, Phase 5 (AID 2283599)
How it was run: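 HCT-116 p53-bla cells (4000/well) plated 5 h, dosed with compound (217-fold DMSO dilution) for 16 h at 37 C; CCF4-AM substrate 2 h at room temperature. Activity is the 460/530 nm emission ratio (405 nm excitation), fitted in gain-of-signal direction versus DMSO.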

[7] = target: Cellular tumor antigen p53 (Homo sapiens) (UniProt P04637); test: TOX21_p53_BLA_p4_ratio: Tox21 HCT-116 p53 Agonism Beta-lactamase Assay, Ratio, Phase 4 (AID 2283601)
How it was run: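 HCT-116 p53 beta-lactamase reporter cells (4000/well) preincubated 5 h, then compound (217-fold dilution of DMSO stock) for 16 h at 37C. CCF4-AM substrate added 2 h at room temperature; 460/530 nm emission ratio fitted upward versus DMSO.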

[8] = TOX21_p53_BLA_p5_viability: Viability Assessment in the Tox21 HCT-116 p53 Agonism Beta-lactamase Assay, Phase 5 (AID 2283600)
How it was run: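 Viability is taken from cellular ATP content, measured by luciferase luminescence in the same wells after the beta-lactamase ratio read. Cells are seeded at 4000 per well and exposed to DMSO-dissolved compounds, diluted 217-fold, for 16 h.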

[9] = CCTE_Harrill_HTTr_Viability_MCF7: CCTE's 6-hour Cell Viability Assessment for the High-Throughput Transcriptomics (HTTr) Platform, in MCF-7 cells cultured in DMEM + 10% fetal bovine serum, Harrill Lab (AID 2284010; active = hit-call score of the fitted dose curve at least 0.9, where 1 is the maximum; inactive = score below 0.9)
How it was run: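 Eight-point concentration series, six-hour exposure. Propidium iodide exclusion imaged to assess membrane integrity as a cytotoxicity readout; bidirectional fitting was done with DMSO as negative control and activity baseline.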

[10] = CCTE_Harrill_HTTr_Apoptosis_MCF7: CCTE's 6-hour Apoptosis Assessment for the High-Throughput Transcriptomics (HTTr) Platform, in MCF-7 cells cultured in DMEM + 10% fetal bovine serum, Harrill Lab (AID 2284011; active = hit-call score of the fitted dose curve at least 0.9, where 1 is the maximum; inactive = score below 0.9)
How it was run: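 Cells are dosed with test chemicals at eight concentrations and imaged 6 hours later for caspase-3/7 activity using a green fluorogenic detection reagent. Activity is fitted in both directions against DMSO controls.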

[11] = TOX21_TRB_BLA_Antagonist_Followup_viability: Viability Assessment in the Tox21 Thyroid Hormone Receptor beta Antagonism Beta-lactamase (BLA) Follow-Up Assay (AID 2283961)
How it was run: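 Cytotoxicity is measured in parallel with the antagonist-mode TRβ beta-lactamase screen, using ATP-coupled luciferase luminescence. Engineered HEK293T cells are treated for 18 h with 11-point compound series in triplicate.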

[12] = target: Retinoic acid receptor RXR-alpha (Homo sapiens) (UniProt P19793); test: TOX21_TR_RXR_BLA_Antagonist_Followup_ratio: Tox21 Thyroid Hormone Receptor beta Retinoid X Receptor alpha (RXRa) Antagonism Beta-lactamase (BLA) Follow-Up Assay, Ratio (AID 2283972)
Chain of Retinoic acid receptor RXR-alpha (Homo sapiens) (P19793 whole entry, looked up, the tested form may be a part): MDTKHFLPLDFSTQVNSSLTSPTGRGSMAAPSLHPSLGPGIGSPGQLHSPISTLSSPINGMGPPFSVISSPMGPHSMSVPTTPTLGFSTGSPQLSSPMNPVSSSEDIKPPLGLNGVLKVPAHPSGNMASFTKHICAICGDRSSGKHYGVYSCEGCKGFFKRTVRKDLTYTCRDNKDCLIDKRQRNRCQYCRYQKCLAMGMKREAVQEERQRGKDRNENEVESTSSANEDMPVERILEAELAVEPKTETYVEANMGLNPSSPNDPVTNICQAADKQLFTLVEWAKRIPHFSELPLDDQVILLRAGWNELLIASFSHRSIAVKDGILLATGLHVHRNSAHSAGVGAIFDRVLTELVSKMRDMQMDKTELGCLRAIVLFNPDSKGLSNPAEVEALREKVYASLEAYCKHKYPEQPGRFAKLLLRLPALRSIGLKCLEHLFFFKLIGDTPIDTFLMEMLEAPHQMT
How it was run: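 Antagonist mode used GAL4 UAS-driven beta-lactamase in HEK293T cells expressing RXRa, treated for 16 h with compound concentration series. Activity was taken from the blue/green (460:530 nm) ratio of cleaved to uncleaved substrate.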

[13] = target: THRB (gene 7068) (UniProt P10828); test: TOX21_TRB_BLA_Antagonist_Followup_ratio: Tox21 Thyroid Hormone Receptor beta Antagonism Beta-lactamase (BLA) Follow-Up Assay, Ratio (AID 2283958)
Chain of THRB (gene 7068) (P10828 whole entry, looked up, the tested form may be a part): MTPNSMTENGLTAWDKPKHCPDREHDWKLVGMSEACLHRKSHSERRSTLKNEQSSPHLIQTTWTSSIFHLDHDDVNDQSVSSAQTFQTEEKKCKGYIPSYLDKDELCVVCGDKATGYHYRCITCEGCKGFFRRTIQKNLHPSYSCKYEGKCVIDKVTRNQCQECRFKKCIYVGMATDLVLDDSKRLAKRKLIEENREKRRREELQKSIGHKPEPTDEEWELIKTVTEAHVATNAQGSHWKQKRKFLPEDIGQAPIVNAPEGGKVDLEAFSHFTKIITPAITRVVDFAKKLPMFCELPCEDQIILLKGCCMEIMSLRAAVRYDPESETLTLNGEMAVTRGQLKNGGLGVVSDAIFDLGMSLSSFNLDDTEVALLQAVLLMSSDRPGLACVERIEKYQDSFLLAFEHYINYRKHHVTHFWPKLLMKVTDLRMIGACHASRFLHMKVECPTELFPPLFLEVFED
How it was run: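 Using charcoal-stripped 2% FBS medium, human TRβ-LBD/GAL4 reporter HEK293T cells received test compounds for 18 h. The endpoint is the cleaved-to-uncleaved substrate ratio (460/530 nm).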

[14] = TOX21_TR_RXR_BLA_Antagonist_Followup_viability: Viability Assessment in the Tox21 Thyroid Hormone Receptor beta Retinoid X Receptor alpha (RXRa) Antagonism Beta-lactamase (BLA) Follow-Up Assay (AID 2283979)
How it was run: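 RXRa-bla HEK293T cells (2,500/well, phenol red-free DMEM, 2% charcoal-stripped FBS) were attached 5 h, then exposed to compounds at 11 concentrations in triplicate for 16 h at 37C. Viability measured by CellTiter-Glo ATP luminescence, bidirectional fitting versus DMSO.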

[15] = target: THRB (gene 7068) (UniProt P10828); test: TOX21_TRB_COA_Antagonist_Followup_ratio: Tox21 Thyroid Hormone Receptor beta Antagonism through Coactivator Recruitment Follow-Up Assay, Ratio (AID 2283967)
How it was run: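 GST-TRb LBD 5.0 nM + 0.10% BSA, compound added; fluorescein-SRC-2 peptide 200 nM, Tb-anti-GST Ab 2 nM. TR-FRET, ex 340 / em 520:495 ratio. Norm: DMSO 0%, T3 100%.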

Measured: AC50

O=C(O)c1cc(-c2ccc(F)cc2F)ccc1O
inactive: [1] | [2] | [3] | [4] | [5] | [6] | [7]

CC1(C)S[C@@H]2[C@H](NC(=O)[C@H](N)c3ccc(O)cc3)C(=O)N2[C@H]1C(=O)O
inactive: [1] | [2] | [3] | [4] | [5] | [6] | [8] | [7]

CNC(=O)c1cc(Oc2ccc(NC(=O)Nc3ccc(Cl)c(C(F)(F)F)c3)cc2)ccn1
inactive: [1] | [3] | [5] | [8] | [7]
active: [2] 7130 nM | [4] 5520 nM | [6] 6760 nM

COc1ccc(Cl)cc1C(=O)NCCc1ccc(S(=O)(=O)NC(=O)NC2CCCCC2)cc1
not listed: [11] | [12] | [13] | [14] | [15]
inactive: all other assays above

CO[C@@H]1[C@H](OC(=O)/C=C/C=C/C=C/C=C/C(=O)O)CC[C@]2(CO2)[C@H]1[C@@]1(C)O[C@@H]1CC=C(C)C
not listed: [11] | [12] | [13] | [14] | [15]
inactive: all other assays above

CC[C@@]1(O)C(=O)OCc2c1cc1n(c2=O)Cc2cc3c(CN(C)C)c(O)ccc3nc2-1
inactive: [11] | [12]
active: [1] 7020 nM | [2] 807 nM | [3] 7350 nM | [4] 381 nM | [5] 7740 nM | [6] 692 nM | [8] 7270 nM | [7] 6700 nM

COc1cc2c(Nc3ccc(Br)cc3F)ncnc2cc1OCC1CCN(C)CC1
inactive: [1] | [2] | [3] | [4] | [5] | [6] | [8] | [7]

CNC(=O)c1ccccc1Sc1ccc2c(/C=C/c3ccccn3)n[nH]c2c1
active: [2] 922 nM | [4] 1020 nM | [6] 894 nM | [7] 738 nM
inactive: [1] | [3] | [5]

Oc1c(I)cc(I)c2cccnc12
active: [1] 10600 nM | [3] 9750 nM | [5] 23000 nM
not listed: [9] | [10] | [15]
inactive: all other assays above

CCOC(=O)n1ccn(C)c1=S
not listed: [11] | [12] | [13] | [14] | [15]
inactive: all other assays above

CC(C)(C)OC(=O)c1cccc(N)c1
inactive: [1] | [2] | [3] | [4] | [5] | [6] | [7]

NNc1ccc(C(=O)O)cc1
inactive: [1] | [2] | [3] | [4] | [5] | [6] | [7]

O=C1Cc2cc(CCN3CCN(c4nsc5ccccc45)CC3)c(Cl)cc2N1
inactive: [1] | [2] | [3] | [4] | [5] | [6] | [8] | [7]

NNc1nncc2ccccc12
not listed: [11] | [12] | [13] | [14] | [15]
inactive: all other assays above

OC[C@@H](O)[C@H](O)[C@H](O)[C@@H](O)CO
inactive: [1] | [2] | [3] | [4] | [5] | [6] | [7]

CCCCCCNC(=O)n1cc(F)c(=O)[nH]c1=O
active: [1] 709 nM | [2] 770 nM | [3] 1260 nM | [4] 2570 nM | [5] 3620 nM | [6] 2870 nM | [8] 1020 nM | [7] 2240 nM
inactive: [11] | [15] | [14]

Clc1cccc(Cl)c1NC1=NCCN1
not listed: [11] | [12] | [13] | [14] | [15]
inactive: all other assays above

CCC[C@@]1(CCc2ccccc2)CC(O)=C([C@H](CC)c2cccc(NS(=O)(=O)c3ccc(C(F)(F)F)cn3)c2)C(=O)O1
not listed: [9] | [10] | [15]
inactive: all other assays above

CC1(C)Oc2ccc(C#N)cc2[C@@H](N2CCCC2=O)[C@@H]1O
inactive: [1] | [2] | [3] | [4] | [5] | [6] | [7]

O=[N+]([O-])c1ccc(NCCO)c(OCCO)c1
inactive: [1] | [2] | [3] | [4] | [5] | [6] | [7]
